We go through 27 molecules from PubChem BioAssay (NCI).

Values joined by “and” are separate entries in the source; they are usually repeats but may differ in a detail not shown here. Equal values may be shown once. This is part of a sample that, as a whole, favours compounds with a hit. Of some 83,000 tested, about 20% had one in any assay.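 The test compound was applied at a single concentration to cells in 96-well plates for 48 hours, and percent growth was recorded.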 Values without a mark were called inactive. Active and inactive are the calls of the source.

The test system of one experiment is HS 578T breast. As to the kind of experiment: NCI-60 one-dose screen, 48 h (100 = growth as untreated, 0 = no growth, -100 = all killed). The settings on record: 10 µM. On the procedure: Growth inhibition of the HS 578T human tumor cell line is measured as a screen for anti-cancer activity. Cells are grown in 96 well plates and exposed to the test compound for 48 hours. Compounds are tested at a single concentration, which is 10^-5 M for most compounds. The reported endpoint is percent growth (GI% or GIPRCNT), where numbers from 0 - 100% represent growth inhibition, and numbers from -100% - 0 represent cell death. For example, a value of 40 represents 60% growth inhibition. A value of 0 means no net growth occurred over the course of the experiment. A value of -40 indicates 40% of cells at the beginning of the experiment died by the end of the experiment. A value of -100 means all cells are dead at the end of the experiment.
NCI-60 Human Tumor Cell Lines Screen was performed using the standard one-dose NCI protocol, which is described in more detail at https://dtp.cancer.gov/discovery_development/nci-60/default.htm.
Compounds with GIPRCNT values below 10 were considered active. Activity score was based on GIPRCNT using the following formula: […]
Score is 0 for GIPRCNT values of 100 or above, 50 for GIPRCNT values of 0, and 100 for GIPRCNT values of -100.
As to `S=C(SSC(=S)N1CCCCC1)N1CCCCC1`, the growth is 111%.

Staying with this experiment, now noted: 10 µM unless noted.
In the case of `CC[C@@]1(O)C(=O)OCc2c1cc1n(c2=O)Cc2cc3ccccc3nc2-1`, the growth was 22.6%. Still for that read-out and setting: the figure for `C[C@]12CC[C@H](O)CC1=CC[C@@H]1[C@@H]2CC[C@]2(C)C(=O)CC[C@@H]12` is 130%; for `Cc1ccc(C(=O)OC(C(=O)O)C(OC(=O)c2ccc(C)cc2)C(=O)O)cc1` (stereo not drawn) (tested in a mixture with another compound) it is 40%.

In the case of `Oc1cccc2cccnc12`, the growth is 116% and 101%.

As for `CCC1(O)CC(OC2CC(N(C)C)C(OC3CC4OC5CC(=O)C(C)OC5OC4C(C)O3)C(C)O2)c2c(cc3c(c2O)C(=O)c2c(O)ccc(O)c2C3=O)C1C(=O)OC` (stereo not drawn), the growth was -37% (active). For the molecule `CCC(=O)OC1CCn2c1nc1c2C(=O)C(C)=C(N2CC2)C1=O` (stereo not drawn), the growth was -5.47% (active). On the same count and under the same terms, under `CC[C@@]1(O)C[C@H](OC2CC(N(C)C)C(OC3CC(O)C(OC4CCC(=O)C(C)O4)C(C)O3)C(C)O2)c2c(cc3c(c2O)C(=O)c2c(O)ccc(O)c2C3=O)[C@H]1C(=O)OC` (stereo partly drawn) stands 9.34% (active).

As to `CC(=O)O[C@H]1C[C@@H]2OC3C=C(C)CCC3(C)[C@@]1(C)[C@@]21CO1` (stereo partly drawn), the growth was -6.29% (active). In the case of `CCCCCCCCCCCC1CCCC(C)N1` (stereo not drawn), the growth is 64.5%.

On to `COC1=C(C)C(=O)C2=C(C1=O)C(CO)N1C(C#N)C3CC4C(C1C2N1CCOC41)N3C` (stereo not drawn), for which the growth is -55.2% (active). For `CC1=C(CO)C2=C(C)C3(CC3)[C@@](C)(O)C(=O)C2=C1`, the growth was 8.86% (active). On the same count and under the same terms, the figure for `CN1CCN(c2ccc([N+](=O)[O-])c3no[n+]([O-])c23)CC1` is -12% (active); for `CC1=C2C(=O)[C@H]3[C@@H](CC=C4C[C@@H](O)CC[C@@]43C)[C@@H]2CC[C@]12O[C@@H]1C[C@H](C)CN[C@H]1[C@H]2C` it is 118%. On the same count and under the same terms, the figure for `COc1ccccc1/C=C(/C)[N+](=O)[O-]` is 97.2% and 118%; for `COC1CC(CC2CCC(C)C(C(C)C(=O)O)O2)OC2(OC(C)(C3CCC(C)(C4OC(C5OC(O)(CO)C(C)CC5C)CC4C)O3)CC2C)C1C` (stereo not drawn) it is 14.3%; for `COc1cccc2c1cc([N+](=O)[O-])c1c(C(=O)O)cc3c(c12)OCO3` it is 107% and 110%. In the case of `CC[C@](O)(C(=O)O)c1cc2n(c(=O)c1CO)Cc1cc3ccccc3nc1-2`, the growth is 29.4%.

For the molecule `CC[n+]1c(-c2ccccc2)c2cc(N)ccc2c2ccc(N)cc21`, the growth is 3.75% (active). `CCOC(=O)C(NC(=O)C(Cc1ccc(N(CCCl)CCCl)cc1)NC(C)=O)C(C)C` (stereo not drawn): the growth was 101%. Same read-out and setting: the figure for `COc1ccc(OC)c(/C=C/[N+](=O)[O-])c1` is 4.59% (active); for `Cc1c(N)nc([C@H](CC(N)=O)NC[C@H](N)C(N)=O)nc1C(=O)N[C@H](C(=O)N[C@H](C)[C@@H](O)[C@H](C)C(=O)N[C@H](C(=O)NCCc1nc(-c2nc(C(=O)NCCC[S+](C)C)cs2)cs1)[C@@H](C)O)C(OC1OC(CO)C(O)C(O)C1OC1OC(CO)C(O)C(OC(N)=O)C1O)c1cnc[nH]1` (stereo partly drawn) it is -2.02% [2.5 µM] (active). For `NCCc1ccc(OCc2ccccc2)c(OCc2ccccc2)c1`, the growth was 126%.

In the case of `CC[C@@]1(O)C[C@H](OC2CC(N(C)C)C(O)C(C)O2)c2c(O)c3c(c(O)c2[C@H]1OC1CC(N(C)C)C(O)C(C)O1)C(=O)c1cccc(O)c1C3=O` (stereo partly drawn), the growth is -38.5% (active).

For the molecule `Oc1cc[c]([Hg][Cl])cc1`, the growth is 85.5%.

In the case of `C[C@H]1CCC/C=C/[C@@H]2C[C@H](O)C[C@H]2[C@H](O)/C=C/C(=O)O1`, the growth is 57.9%. Take `CO[C@H](/C(C)=C/C=C/C(C)=C/c1coc(C)n1)[C@H](C)[C@H]1C[C@@H](O)[C@@]2(C)O[C@H]2/C=C/[C@@H](C)[C@@H]2C[C@@H](CC(=O)O2)C[C@H]2O[C@@H]2C(=O)O1`: the growth was -2.81% (active).

Staying with this experiment, now noted: 100 µM.
Turning to `S=C(SSC(=S)N1CCCCC1)N1CCCCC1`, the growth was 59.7%.
